Hits are enriched below; roughly 5.4% of the tested compounds scored in any of these assays.
Calb FLC – C. albicans growth inhibition with fluconazole, primary screen, CaCi-2 strain, Alamar Blue fluorescence | actives 0.57% (n = 300,000) | growth inhibition, % (test concentration not listed) | C. albicans CaCi-2 (fluconazole-resistant clinical isolate) + fluconazole, 48 h | AID 1979, 2009;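 active = growth inhibition above about 58% in most replicates, limit read from the data, passing the limit was not always enough; inconclusive = exactly half the replicates above a set limit; inactive = most replicates below a set limit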;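 also: all wells also contain fluconazole at 8 µg/ml as a sub-toxic cotreatment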
ALR inh – inhibitors of human ALR sulfhydryl oxidase, primary screen, biochemical, H2O2 detection, HRP-luminol luminescence, single point; FAD-linked sulfhydryl oxidase ALR (Homo sapiens), P55789; purified ALR, DTT oxidation; inhibition, % (test concentration not listed); actives 3.8% (n = 290,000); AID 485317, 2010;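 active = mean replicate inhibition above about 79%, with every replicate also reaching it, limit read from the data; inconclusive = only one of the two criteria met; inactive = mean below limit and not every replicate reaching it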
Target sequence (P55789 whole entry, looked up): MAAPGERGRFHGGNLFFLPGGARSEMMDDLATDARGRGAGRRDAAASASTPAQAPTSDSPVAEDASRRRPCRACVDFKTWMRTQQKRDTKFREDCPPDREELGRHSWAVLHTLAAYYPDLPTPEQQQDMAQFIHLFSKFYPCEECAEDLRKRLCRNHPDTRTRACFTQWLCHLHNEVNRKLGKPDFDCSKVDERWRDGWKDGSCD
PP1 counter – PP1-alpha phosphatase inhibitors, primary screen, counter-screen for PP5 inhibitor project, biochemical, fluorescence, OMFP substrate, single point; purified PP1alpha; inhibition, % at 6.7 µM; actives 0.9% (n = 320,000); AID 2235, 2010;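 active = inhibition above the mean inhibition of all tested compounds plus 3 SD, computed separately for each screening campaign, cut at about 15% in these data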
Target sequence (P62136 whole entry, looked up): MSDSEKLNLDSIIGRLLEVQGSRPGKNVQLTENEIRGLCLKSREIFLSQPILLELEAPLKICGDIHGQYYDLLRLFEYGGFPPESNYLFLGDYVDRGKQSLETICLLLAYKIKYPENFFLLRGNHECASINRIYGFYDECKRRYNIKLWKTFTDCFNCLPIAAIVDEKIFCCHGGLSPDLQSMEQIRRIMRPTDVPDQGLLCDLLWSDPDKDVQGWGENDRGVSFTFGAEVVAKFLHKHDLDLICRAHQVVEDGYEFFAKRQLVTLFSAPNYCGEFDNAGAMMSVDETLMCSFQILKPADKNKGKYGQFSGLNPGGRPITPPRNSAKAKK
CSC inhib – cancer stem cell viability inhibitors, primary screen, luminescence; inhibition, % at 7.5 µM; cancer stem cell-like cells viability; actives 1.1% (n = 300,000); in the data active = inhibition above about 75%; inconclusive = no clear call, values can overlap the other calls; tested in HMLE shEcad cells
PP5 primary – PP5 phosphatase inhibitors, primary screen, biochemical, fluorescence; Serine/threonine-protein phosphatase 5 (Homo sapiens), P53041; purified PP5c, OMFP substrate fluorescence; inhibition, % at 6.7 µM; actives 0.18% (n = 320,000); AID 1987, 2009;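 active = inhibition above the campaign's mean inhibition across all tested compounds plus 3 SD, cut at about 9.5% in these data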
Large screens that a line does not name were inactive.

COc1ccc(CCNS(=O)(=O)c2ccc3[nH]c(=O)[nH]c3c2)cc1	none (no result: Calb FLC, PP1 counter, PP5 primary)
CCCn1c(SCC(=O)Nc2ccc(F)c(Cl)c2)nc(O)cc1=O	none (no result: Calb FLC, ALR inh, PP1 counter, PP5 primary)
O=c1[nH]c(C2CCCN(S(=O)(=O)c3ccccc3Cl)C2)nc2c1nnn2Cc1ccc2c(c1)OCCO2 (stereo not drawn)	PP1 counter 16
O=C(/C=C/c1cccc(Cl)c1)c1ccc([N+](=O)[O-])o1	Calb FLC 88.3, CSC inhib inconclusive
CC(C)(C)n1cnc2cc(NCc3ccccc3O)ccc21	ALR inh 99
CC(C)(C)c1ccc(C(=O)Nc2nnc(SCC(=O)NCC3CCCO3)s2)cc1 (stereo not drawn)	none
CCOC(=O)Nc1ccc2c(c1)N(C(=O)N1CCN(C)CC1)c1ccccc1S2	ALR inh 98
COC(=O)C1CCN(C(=O)Cc2ccc(Br)cc2)CC1	none
Cc1cc(SCNC(=O)c2ccccc2)ncn1	ALR inh 94
N#C/C(=C\c1ccc(F)cc1)c1n[nH]c(Cn2cncn2)n1	none
CCCCOc1nc2c(c(=O)n(C)c(=O)n2C)n1C	none
Cc1cccc(C(=O)NC(=S)NNC(=O)c2cccs2)c1	ALR inh 98.7
Cc1ccnc(SCc2nc3ccccc3s2)n1	none
COc1nc(Nc2nc3ccccc3c(=O)[nH]2)nc2ccc(C)cc12	CSC inhib 125.5
O=C(COc1ccc2ccccc2c1)N1CCN(c2ccccc2O)CC1	none
O=C1c2ccc(Oc3ccc([N+](=O)[O-])cc3)cc2C(=O)N1c1ccncc1	none
COc1ccc2c(c1)c(CC(=O)Nc1nnc(C3CC3)s1)c(C)n2C(=O)c1ccc(Cl)cc1	PP1 counter 15 (no result: CSC inhib)
COc1ccc(N2CCN(C(=O)c3ccc4c(c3)NC(=O)C(CSCc3c(F)cccc3Cl)N4)CC2)cc1 (stereo not drawn)	PP1 counter 25
CCOC(=O)c1c(C)[nH]c(C(=O)OCC(=O)NCc2ccccc2)c1C	none (no result: Calb FLC, PP1 counter, PP5 primary)
Nc1ccc(OCCCc2c(N)nc(N)nc2N)cc1	ALR inh 99.1
COc1ccnc(N2CCN(c3ccccc3)CC2)c1C#N	Calb FLC 79.4, ALR inh 98.8 (no result: CSC inhib)
NNc1nc2cc3c(cc2s1)OCCO3	ALR inh 99
O=C(N/N=C/c1ccc(O)cc1)c1csc2ccccc12	Calb FLC 114, ALR inh 98
CCSc1nnc(NC(=O)c2cccc(S(=O)(=O)N(C)c3ccccc3)c2)s1	ALR inh 94.2
Cc1c(N=Cc2ccncc2)c(=O)n(-c2ccccc2)n1C	none
O=c1c2ccccc2nc(SCc2ccccc2)n1CC1CCCO1 (stereo not drawn)	none
CCN(CC)c1ccc(/C=C(/C#N)C(=O)NC(C)C)o1	ALR inh 99
Cc1oc(-c2ccccc2Cl)nc1CSCC(=O)NC1CCCC1	none (no result: ALR inh)
CCC(C)(C(=O)NC1CCCC1)N(C(=O)c1ccccn1)c1ccc(C)cc1 (stereo not drawn)	none
CC(C)CC(=O)NC(=S)NNC(=O)c1ccc([N+](=O)[O-])cc1	none
CN(c1ccc(C(=O)NCc2cccnc2)cc1)S(C)(=O)=O	none
O=C1CCCC/C1=N\Nc1ccc(C2CCCCC2)cc1	ALR inh 98
COc1cccc(-c2n[nH]c(=S)n2Cc2ccco2)c1OC	ALR inh 87 (no result: CSC inhib)
Cc1cccc(OCC(=O)NNc2c3ccccc3nc3ccccc23)c1	ALR inh 98.9
Cc1cc(C)n(-c2cc(N3CCN(S(=O)(=O)c4ccc(Br)cc4)CC3)ccc2[N+](=O)[O-])n1	none
COc1ccccc1N1CCN(C(=O)CCn2c(=O)[nH]c3ccsc3c2=O)CC1	none
Cc1[nH]c2ccccc2c1C(C[N+](=O)[O-])c1ccco1 (stereo not drawn)	none
COc1ccccc1N1CCN(C(=O)NCc2ccc(Cl)cc2)CC1	none
COc1ccc(NC2CCCN(C(=O)c3cccc(N(C)C)c3)C2)cc1 (stereo not drawn)	none (no result: ALR inh, PP1 counter, CSC inhib, PP5 primary)
OC(COc1cccc2ccccc12)CN1CCN(c2ccccc2Cl)CC1 (stereo not drawn)	CSC inhib 114
CCCCc1ccc(NC(=O)CSCc2cc(=O)[nH][nH]2)cc1	ALR inh 79, PP1 counter 16
Cc1ccc2occ(/C=N/NC(=O)c3ccc(O)cc3)c(=O)c2c1	ALR inh 98 (no result: PP1 counter, PP5 primary)
Cc1ccccc1C(=O)Nc1nc(-c2cccnc2)cs1	none
CC(C)NCC(O)Cn1c2c(c3ccccc31)CCc1c-2cnn1-c1ccccc1 (stereo not drawn)	ALR inh 89
O=C(C[n+]1cnn(CC(=O)c2ccc(Cl)cc2Cl)c1)c1ccc([N+](=O)[O-])cc1	PP1 counter 17
C(=N\Nc1ncnc2sc3c(c12)CCC3)/c1cccs1	CSC inhib 94.3
CN1c2ccsc2/C(=N/Nc2ccccc2)CS1(=O)=O	ALR inh 99
C#CCOCCOCCOCCNc1nc(N2CCN(C(=O)CCCCCCCCCCNC(=O)[C@H](CO)n3cc(CCCCCN)nn3)CC2)nc(N2CCN(C(=O)CCCCCCCCCCNC(=O)[C@H](CCCN=C(N)N)n3cc(C[C@@H](C)CC)nn3)CC2)n1	PP1 counter 57.4 (no result: Calb FLC)
COc1cc([N+](=O)[O-])ccc1NC(=S)NNC(=O)c1ccc2c(c1)OCO2	ALR inh 98
C[n+]1c2n(c3ccccc31)N=C(c1ccc(Cl)cc1)CS2	Calb FLC inconclusive, ALR inh 99
Cc1cc(N2CCCC2)ccc1NC(=O)CN1C(=O)NC2(CCCCC2)C1=O	ALR inh 93
O=C(NC1CCCC1)c1ccc(COCC(F)(F)C(F)F)o1	ALR inh 98
O=C(CCc1nc(-c2ccccc2Cl)no1)NC1CCCCC1	none (no result: CSC inhib)
Cc1ccc([N+](=O)[O-])cc1S(=O)(=O)Nc1cccc(S(=O)(=O)Nc2ccccc2C(=O)O)c1	none (no result: Calb FLC, PP1 counter, PP5 primary)
O=C(Nc1cc(-c2ccccc2)[nH]n1)c1ccccc1	none
CCN1/C(=C/c2cccc[n+]2C)Sc2ccc(OC)cc21	Calb FLC 98.9, ALR inh 98.2
Nc1ccc(SCc2cccnc2)cc1	ALR inh 100
CC1(C)CC(=O)C2=C(C1)NC(Nc1nc3ccccc3o1)=NC21CCCCC1	Calb FLC inconclusive
COc1ccc(NC(=O)c2ccc(COc3ccccc3OC)o2)cc1OC	none
COc1ccc(C(=O)N(Cc2nc(-c3ccc(C)cc3)no2)C2CCCCC2)cc1OC	none
O=C(O)c1cc(-c2c[nH]c3ccccc23)nc2ccc3ccccc3c12	Calb FLC inconclusive, ALR inh 92
CN1C(=O)CC(N2CCN(c3ccc(Cl)cc3)CC2)C1=O (stereo not drawn)	ALR inh 98
S=c1[nH]nc(-c2ccco2)n1-c1ccc(Cl)cc1	none
NC(=O)c1c(NC(=O)c2ccncc2)sc2c1CCCC2	Calb FLC 73 (no result: ALR inh, CSC inhib)
